{"source": "PubChem BioAssay (NCATS)", "note": "Inconclusive results are not listed. Active and inactive are the calls of the source. The call rests on the fitted dose curve; in most records, active means well fitted inhibition curve with a large enough effect; inconclusive means small, poorly fitted or top-dose-only effect, or effect the other way; inactive means flat fitted curve, though single readings scatter. Potency means the concentration at half of the fitted maximal effect.", "data": [{"target": "ATP-dependent 6-phosphofructokinase (Trypanosoma brucei brucei) (UniProt O15648)", "sequence (O15648 whole entry, looked up)": "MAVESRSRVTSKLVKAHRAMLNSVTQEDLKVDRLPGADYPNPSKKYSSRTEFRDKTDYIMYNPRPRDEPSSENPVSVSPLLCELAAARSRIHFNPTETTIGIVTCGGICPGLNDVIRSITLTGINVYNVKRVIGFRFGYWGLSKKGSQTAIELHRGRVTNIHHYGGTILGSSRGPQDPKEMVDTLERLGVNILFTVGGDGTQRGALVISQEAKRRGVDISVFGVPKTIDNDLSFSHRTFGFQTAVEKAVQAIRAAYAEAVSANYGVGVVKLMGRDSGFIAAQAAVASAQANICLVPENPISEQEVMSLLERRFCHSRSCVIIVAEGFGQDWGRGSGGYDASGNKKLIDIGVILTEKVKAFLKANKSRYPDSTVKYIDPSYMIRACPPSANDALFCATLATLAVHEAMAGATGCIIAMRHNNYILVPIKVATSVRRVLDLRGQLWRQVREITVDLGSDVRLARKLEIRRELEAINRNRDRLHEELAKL", "test": "qHTS Assay to Find Inhibitors of T. brucei phosphofructokinase: hit validation (AID 492961);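 on activity change, negative = inhibition: luminescence reports ADP formed as PFK phosphorylates fructose-6-phosphate with ATP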", "conditions": "T. brucei PFK, ADP-Glo luminescence; series mostly up to 51.4 µM; activity change, negative = inhibition: at the top concentration", "source_text": "NIH Molecular Libraries Probe Production Network [MLPCN] NIH Chemical Genomics Center [NCGC] Grant: 1 R03 MH092153-01 PI Name: Malcolm Walkinshaw, University of Edinburgh NCGC Assay Overview: Various species of the protozoan family Trypanosomatidae are responsible for a range of serious human diseases in tropical and subtropical areas of the world. […] Many of the disorders caused by trypanosomatids are fatal if left untreated, but most currently used drugs are inefficient and toxic. […] Oxidative metabolism involving the mitochondrial tricarboxylic acid cycle and oxidative phosphorylation are repressed in these parasites, and recent RNA interference (RNAi) experiments have shown that even partial depletion of certain individual glycolytic enzymes can lead to the death of cultured parasites. One such glycolytic enzyme, phosphofructokinase (PFK), catalyzes the formation of fructose-1,6-bisphosphate (F1,6BP) and ADP from fructose-6-phosphate (F6P) and ATP, and in many metabolic circumstances makes an important contribution to the control of flux through the glycolytic pathway. As a specific glycolytic target, PFK is particularly attractive as it catalyzes the first irreversible step in glycolysis, and structural and kinetic studies have shown very substantial and essential differences from corresponding host enzymes, allowing for the discovery of parasite-selective inhibitors. The goal of this screen is to find small-molecule inhibitors of T. brucei PFK using a biochemical assay that measures PFK activity as a function of ADP production. A luminescence-based assay for T. brucei PFK activity has been developed which uses luciferase to detect production of ADP. Traditional luciferase-based nucleotide detection reagents rely on ATP production as a direct substrate for the luciferase reaction; however, PFK catalyzes the transfer of a phosphate from ATP to F6P, resulting in the net depletion of ATP. To directly measure the ADP product of the PFK reaction, we used the ADP-Glo detection kit (Promega), which utilizes two separate reactions to 1) deplete all remaining uncatalyzed ATP and 2) convert all remaining ADP to ATP, which is then detected through a traditional luciferase-coupled reaction. Compounds were screened as a concentration-titration series that ranged from 57 uM to 0.7 nM.\nNCGC Assay Protocol Summary: Substrate buffer was dispensed into white, solid 1536-well plates at 3uL/well in 0.1M triethanolamine (TEA) buffer, pH 8.0, containing final concentrations of 5 mM MgCl2, 0.01% Tween20, 0.5 mM fructose-6-phosphate (F6P) and 0.1mM ATP. Then, 23 nL of compounds or DMSO were delivered to each well using a pin tool. One uL T. brucei PFK (0.1M TEA, 0.01% Tween20, 0.1% bovine serum albumin (BSA) and 1.25nM PFK, final concentrations) was then dispensed, and plates were incubated at room temperature for 45 min. The luminescent detection reagent, ADP-Glo (Promega), was then added in two steps: the first reagent, ADP-Glo (which converts remaining uncatalyzed ATP), was added at 2.5uL/well and incubated for ten minutes at room temperature, and the second component, Kinase Detection reagent (which converts ADP to ATP as a substrate for luciferase-based luminescence), was added immediately after at 5uL/well, followed by one final ten minute room temperature incubation. The plates were measured on a ViewLux plate reader for luminescent signal using a clear filter with a one second exposure. The %Activity was determined from the corrected luminescence values. As no specific T. brucei PFK inhibitors have been identified in the literature, 1x (1.25nM) and 0x PFK enzyme controls (untreated) were included to normalize %Activity of identified inhibitors; 0x enzyme values corresponded to 100%Activity (full inhibition), while 1x PFK enzyme values were used to normalize 0%Activity (no inhibition). Concentration-response curves were fitted to the signals arising from the resulting luminescence. […]", "values": [{"smiles": "CCN[C@]1(c2cccs2)CCCCC1=O", "activity change, negative = inhibition": "-2.63% [at 24.3 µM] (inactive)"}, {"smiles": "CC(C)CC(CN)CC(=O)O", "note": "(stereo not given)", "activity change, negative = inhibition": "4.14% (inactive)"}, {"smiles": "CC([C@H](O)c1ccccc1)N(C)C", "note": "(stereo not given in full)", "activity change, negative = inhibition": "-2.82% (inactive)"}, {"smiles": "CNc1ccc(C(=O)CC(O)CCC(C)C2OC(=O)CC(O)CC(=O)CC(O)CC(O)CC(O)CC(O)CC3(O)CC(O)C(C(=O)OC)C(CC(O[C@@H]4OC(C)C(O)C(N)C4O)/C=C/C=C/C=C/C=C/C=C/C=C/C=C/C2C)O3)cc1", "note": "(stereo not given in full)", "activity change, negative = inhibition": "-0.814% (inactive)"}, {"smiles": "CC[C@@]1(c2ccc(N)cc2)CCC(=O)NC1=O", "activity change, negative = inhibition": "-2.57% (inactive)"}, {"smiles": "CNC(C)[C@@H](O)c1ccc(O)cc1", "note": "(stereo not given in full)", "activity change, negative = inhibition": "3.55% (inactive)"}, {"smiles": "ClC1=C(Cl)C2(Cl)C3C4CC(C5OC45)C3C1(Cl)C2(Cl)Cl", "note": "(stereo not given)", "activity change, negative = inhibition": "-12.9% (inactive)"}, {"smiles": "COc1cc2c(cc1OC)[C@@]13CCN4CC5=CCOC6CC(=O)N2C1[C@H]6[C@@H]5C[C@@H]43", "note": "(stereo not given in full)", "activity change, negative = inhibition": "10.4% (inactive)"}, {"smiles": "[Hg+][c]1ccccc1", "Potency": "11.2 µM (active)"}, {"smiles": "N[C@H]1C[C@H]1c1ccccc1", "activity change, negative = inhibition": "-7.45% (inactive)"}, {"smiles": "CC(=O)OCC(=O)[C@@H]1CC[C@H]2[C@H]3CC[C@H]4C[C@@H](O)CC[C@]4(C)[C@@H]3C(=O)C[C@@]12C", "activity change, negative = inhibition": "3.83% [at 24.3 µM] (inactive)"}, {"smiles": "CN(C)[C@@H]1C(=O)C(C(N)=O)=C(O)[C@]2(O)C(=O)C3=C(O)c4c(O)ccc(Cl)c4[C@](C)(O)[C@H]3C[C@@H]12", "activity change, negative = inhibition": "1.23% [at 24.3 µM] (inactive)"}, {"smiles": "CC[C@@H]1[C@@H]2C[C@H]3[C@H]4N(C)c5ccccc5[C@@]45C[C@@H]([C@@H]2[C@@H]5O)N3[C@H]1O", "activity change, negative = inhibition": "8.73% [at 24.3 µM] (inactive)"}, {"smiles": "CN[C@@H](C)[C@H]1CC[C@@H](N)[C@@H](O[C@@H]2[C@@H](O)[C@@H](O[C@H]3OC[C@@](C)(O)[C@@H](NC)[C@@H]3O)[C@H](N)C[C@@H]2N)O1", "note": "(tested in a mixture with another compound)", "activity change, negative = inhibition": "-1.88% [at 24.3 µM] (inactive)"}, {"smiles": "C[C@]12CC[C@H](OS(=O)(=O)O)CC1=CCC1C2CC[C@]2(C)C(=O)CC[C@@H]12", "note": "(stereo not given in full)", "activity change, negative = inhibition": "5.99% (inactive)"}, {"smiles": "C=CC1CN2CCC1CC2C(OC(=O)OCC)c1ccnc2ccc(OC)cc12", "note": "(stereo not given)", "activity change, negative = inhibition": "-4.67% (inactive)"}, {"smiles": "C[C@]12CC[C@H](O)C[C@H]1CCC1C2CC[C@]2(C)[C@@H](c3ccc(=O)oc3)C[C@H]3O[C@]132", "note": "(stereo not given in full)", "activity change, negative = inhibition": "-2.57% (inactive)"}, {"smiles": "CN(C)C(=O)Oc1cc(OC(=O)N(C)C)cc([C@@H](O)CNC(C)(C)C)c1", "activity change, negative = inhibition": "-0.646% [at 24.3 µM] (inactive)"}, {"smiles": "O=c1ccc2cc(O[C@H]3O[C@@H](CO)[C@@H](O)[C@@H](O)[C@@H]3O)c(O)cc2o1", "activity change, negative = inhibition": "0.976% [at 24.3 µM] (inactive)"}, {"smiles": "CCN(CC)C(=O)N[C@@H]1C[C@@H]2c3cccc4[nH]cc(c34)C[C@H]2N(C)C1", "activity change, negative = inhibition": "1.33% (inactive)"}, {"smiles": "CC(C)N(CC[C@@](C(N)=O)(c1ccccc1)c1ccccn1)C(C)C", "activity change, negative = inhibition": "0% (inactive)"}, {"smiles": "COc1cc(N)c(Cl)cc1C(=O)N[C@@H]1CN2CCC1CC2", "activity change, negative = inhibition": "-4.62% (inactive)"}, {"smiles": "Clc1ccc([C@@H](OCCN2CCCCC2)c2ccccc2)cc1", "activity change, negative = inhibition": "11.4% [at 24.3 µM] (inactive)"}, {"smiles": "CC(C)(O)C1C2OC(=O)C1[C@]1(O)C[C@H]3O[C@]34C(=O)O[C@H]2[C@]14C", "note": "(stereo not given in full) (tested in a mixture with another compound)", "activity change, negative = inhibition": "-6.24% (inactive)"}, {"smiles": "C[N+]1([O-])[C@@H]2CC[C@H]1CC(OC(=O)[C@@H](CO)c1ccccc1)C2", "note": "(stereo not given in full)", "activity change, negative = inhibition": "3.07% [at 24.3 µM] (inactive)"}, {"smiles": "C[N+]1(C)[C@@H]2CC[C@H]1CC(OC(=O)[C@@H](CO)c1ccccc1)C2", "note": "(stereo not given in full)", "activity change, negative = inhibition": "-0.205% [at 24.3 µM] (inactive)"}, {"smiles": "C[C@H](N)[C@@H](O)c1ccccc1", "activity change, negative = inhibition": "0.872% [at 24.3 µM] (inactive)"}, {"smiles": "CCC(C)C1O[C@]2(C=CC1C)CC1CC(C/C=C(\\C)[C@H](OC3CC(OC)C(O[C@H]4CC(OC)[C@@H](O)C(C)O4)C(C)O3)[C@@H](C)/C=C/C=C3\\COC4C(O)C(C)=C[C@H](C(=O)O1)[C@@]34O)O2", "note": "(stereo not given in full)", "activity change, negative = inhibition": "2.31% (inactive)"}, {"smiles": "CC1=C2[C@@H]3OC(=O)[C@@H](C)[C@@H]3CC[C@]2(C)C=CC1=O", "activity change, negative = inhibition": "1.76% (inactive)"}, {"smiles": "C[N+]1([O-])[C@@H]2CC(OC(=O)[C@@H](CO)c3ccccc3)C[C@@H]1[C@H]1O[C@H]12", "note": "(stereo not given in full)", "Potency": "inactive"}, {"smiles": "O=[As]O[As]=O", "note": "(stereo not given)", "activity change, negative = inhibition": "-6.35% (inactive)"}, {"smiles": "CC[C@]1(c2cccc(O)c2)CCCCN(C)C1", "activity change, negative = inhibition": "-4.23% [at 24.3 µM] (inactive)"}, {"smiles": "Oc1ccc2c3c1O[C@H]1[C@@H](O)CC[C@@]4(O)C(C2)N(CC2CCC2)CCC314", "note": "(stereo not given in full)", "activity change, negative = inhibition": "4.62% (inactive)"}, {"smiles": "CC(=O)O[C@H]1CC[C@@]2(C)C(=CC[C@@H]3[C@H]2CC[C@]2(C)C(=O)CC[C@H]32)C1", "activity change, negative = inhibition": "-1.97% [at 24.3 µM] (inactive)"}, {"smiles": "COc1ccc2c(c1OC)CN1CCc3cc4c(cc3[C@H]1C2)OCO4", "activity change, negative = inhibition": "4.78% [at 24.3 µM] (inactive)"}, {"smiles": "CCNC[C@H](O)c1cccc(O)c1", "activity change, negative = inhibition": "-4.14% [at 24.3 µM] (inactive)"}, {"smiles": "C[C@]12CC[C@H]3[C@@H](CCC4=CC(=O)CC[C@@]43C)[C@@H]1CC[C@@H]2O", "activity change, negative = inhibition": "0% (inactive)"}, {"smiles": "C[C@H]1CN(C2CCC(C#N)(c3ccc(F)cc3)CC2)CC[C@@]1(C(=O)O)c1ccccc1", "note": "(stereo not given in full)", "activity change, negative = inhibition": "-0.865% [at 24.3 µM] (inactive)"}, {"smiles": "CC(=O)OC1C[C@H](O[C@@H]2C(O)C[C@H](O[C@@H]3C(O)C[C@@H](OC4CC[C@]5(C)C(CCC6C5CC(O)[C@@]5(C)C(C7=CC(=O)OC7)CC[C@@]65O)C4)OC3C)OC2C)O[C@H](C)[C@H]1O[C@H]1OC(CO)C(O)C(O)C1O", "note": "(stereo not given in full)", "activity change, negative = inhibition": "9.33% (inactive)"}, {"smiles": "C#CCN(C)[C@@H](C)Cc1ccccc1", "activity change, negative = inhibition": "0% (inactive)"}]}]}
